Test results reported in PubChem BioAssay AID463173 (ICCB-Longwood Screening Facility, Harvard Medical School, 2010).
Among all 52,000 compounds or so, about 1,700 (3.3%) were called active. The entries come from a sample that favours actives as a whole. Unmarked numbers belong to inactive results. No stated cut-off is given here; in the data, active means survival mostly below about 52% (no sharp cut-off); inactive means mostly above about 56%.

System: Wild type
Assay: S. aureus survival, RN4220 and DeltatarO strains – OD600, teichoic acid synthesis inhibitors, primary screen (AID 463173)
Details: S. aureus RN4220 wild type/DeltatarO growth, OD600, 18 h, stronger effect = lower value, screened at 18.75 µg/mL (by protocol)

Row | SMILES | survival
1 | Cc1ccc(-n2ncc(C(=O)NCc3ccco3)c2C2CCN(C(=O)OC(C)(C)C)CC2)cc1C | 72%
2 | Cc1csc2nc(COC(=O)c3ccc(F)cc3)cc(=O)n12 | 81%
3 | CCCCCn1c(NCc2ccccc2OC)nc2ccccc21 | -5% (active)
4 | Cc1ccc(C)c(N2CCN(CCCNC(=O)c3ccc4nc(N5CCCCC5)sc4c3)CC2)c1 | 76%
5 | CCc1ccc(S(=O)(=O)NCCc2csc3nc(-c4ccccc4)nn23)s1 | 129%
6 | CCCN(CCC)CC(O)Cn1cc(/C=C/C(=O)c2ccc(Br)cc2)c2ccccc21 (stereo unspecified) | 85%
7 | CC(C)(C)OC(=O)N1CCC(c2c(C(=O)N3CCN(c4ccccn4)CC3)cnn2-c2ccc(F)cc2F)CC1 | 71%
8 | COC(=O)c1c(NC(=O)CCCOc2ccccc2C)sc2c1CCC2 | 4% (active)
9 | Cc1ccc(NC(=O)N(Cc2cn(C)c3ccccc23)C2CCCCC2)cc1C | -1% (active)
10 | O=C(COc1ccc(Cl)cc1Cl)Nc1ccc(C(=O)OC2CCCCC2)cc1 | 78%
11 | COc1ccc(-c2cc(C(=O)Oc3ccc(Br)cc3)c3ccccc3n2)cc1 | 63%
12 | CN(C)c1ccc(C(CNS(=O)(=O)c2ccccc2)N2CCc3ccccc32)cc1 (stereo unspecified) | 80%
13 | CCCCN(CCCNC(=O)CN1N=C(c2ccccc2)CCC1=O)c1ccccc1 | 72%
14 | Cc1oc(C(C)(C)C)cc1C(=O)NC(Cc1ccccc1)C(=O)O (stereo unspecified) | 98%
15 | CCOC(=O)c1c(C)[nH]c(C)c1S(=O)(=O)NCC(=O)Nc1cc(Cl)ccc1OC | -6% (active)
16 | COc1ccc(CNCCC(c2ccc(C)cc2)c2ccco2)cc1 (stereo unspecified) | 72%
17 | COc1ccccc1C(=O)Nc1cc(-c2ccc(C)cc2)no1 | 73%
18 | O=c1c2ccccc2nc(N2CCN(c3cccc(Cl)c3)CC2)n1-c1ccccc1 | 81%
19 | Cc1ccc(CNc2ncnc3c2nnn3C)cc1 | 49%
20 | Cc1ccc(C(=O)COC(=O)c2cccc(NC(=O)c3ccc(Cl)cc3Cl)c2)cc1 | 81%
21 | Cc1cc(C)c(NC(=O)c2oc3c(c2C)-c2[nH]ncc2CC3)c(C)c1 | 81%
22 | Oc1ccc(-c2nnc(SCc3ccc(Cl)cc3)o2)cc1 | 112%
23 | O=C(CCS(=O)(=O)c1ccc(Br)cc1)Nc1ccc(F)cc1F | 53%
24 | Cc1ccc(Cl)cc1N1CCN(C(=O)c2c(C)oc3ncnc(N4CCOCC4)c23)CC1 | 69%

Row | SMILES | survival
25 | CCc1ccccc1NC(=O)CC(c1ccc(F)cc1)N1Cc2ccccc2C1=O (stereo unspecified) | 121%
26 | COc1ccc(CCC(=O)NCc2nc3cccnc3n2Cc2ccc(F)cc2)cc1 | 123%
27 | CCn1c2c(c(=O)n3ncc(C(=O)Nc4cc(Cl)ccc4OC)c13)CN(Cc1ccc(OC)cc1)CC2 | 72%
28 | COc1ccccc1NC(=O)N1c2ccccc2Sc2ccccc21 | -1% (active)
29 | COc1ccc(NC(=O)Cn2c(=O)oc3cc(S(=O)(=O)N4CCCC4)ccc32)cc1OC | 79%
30 | COc1ccc(NC(=O)c2ccco2)cc1NC(=O)c1ccc(C)c(C)c1 | 69%
31 | CCN(CC)S(=O)(=O)c1ccc(C(=O)NCCSc2c(-c3ccc(OC)cc3)[nH]c3ccccc23)cc1 | 124%
32 | CCn1c(C(=O)NCc2ccc(OC)cc2)cc2sc(Cl)cc21 | 37%
33 | O=C(NCc1ccc(Cl)cc1)c1cc2c(s1)-c1ccccc1SC2 | 62%
34 | CCOc1ccc(-c2cc(NC(=O)Nc3ccccc3Cl)c(C(=O)OC)s2)cc1 | 50%
35 | COc1cc2c(cc1OC)C(COc1ccccc1OC)N(C(=O)c1ccc(S(=O)(=O)N3CCCC3)cc1)CC2 (stereo unspecified) | 0% (active)
36 | O=C(NCc1ccccc1)c1ccc2oc(=O)n(Cc3ccccc3)c2c1 | 71%
37 | CCOC(=O)c1cccc(NC(=O)C2(S(=O)(=O)c3ccc(C)cc3)CC2)c1 | 84%
38 | COc1ccc(-c2nc(SCC(=O)Nc3ccc4c(c3)OCO4)c(-c3ccc(F)cc3)[nH]2)cc1OC | 65%
39 | CCOc1cccc(NC(=O)c2ccc(F)c(S(=O)(=O)N(CC)c3cccc(C)c3)c2)c1 | 82%
40 | CCCCN(C)CC(O)Cn1cc(/C=C/C(=O)c2ccc(C)cc2)c2ccccc21 (stereo unspecified) | 15% (active)
41 | N#Cc1c(/N=C/N2CCCCC2)sc2c1CCCC2 | 89%
42 | Cc1cc(C)cc(NCc2nnc3n2CCCCC3)c1 | 85%
43 | COc1ccc(CCNC(=O)c2ccc3c(c2)N(Cc2cccc(C)c2)C(=O)c2ccccc2S3(=O)=O)cc1OC | 101%
44 | CC1CCN(S(=O)(=O)c2ccc3nc(N4CCN(c5ccc(F)cc5)CC4)ccc3c2)CC1 | 92%
45 | COC(=O)C1CCN(C(c2ccccc2Cl)c2sc3nc(-c4ccco4)nn3c2O)CC1 (stereo unspecified) | 80%
46 | CCc1ccc(CNC(=O)c2cc(=O)[nH]c3ccc(S(=O)(=O)N4CCCCC4)cc23)cc1 | 91%
47 | O=C(Nc1cccc(Br)c1)c1cc(-c2ccc3c(c2)OCCO3)on1 | 80%
48 | Cc1ccc(NS(=O)(=O)c2ccc(-c3cc(C)no3)cc2)c(C)c1 | 101%

Row | SMILES | survival
49 | CCOC(=O)c1c(Nc2ccc(F)cc2)nnc(-c2ccccc2)c1-c1ccccc1 | 1% (active)
50 | Cc1ccc2oc(C(=O)Nc3nc(-c4ccc(F)cc4)ns3)c(C)c2c1 | 87%
51 | O=C(CSC1=Nc2ccccc2N=C(c2ccc(F)cc2)C1)Nc1ccc(Cl)cc1 | 92%
52 | CCc1ccc(N(CC(=O)NCC2CCCO2)S(C)(=O)=O)cc1 (stereo unspecified) | 112%
53 | Cc1ccc2sc(N3CCN(C(=O)CCS(=O)(=O)c4ccc(Cl)cc4)CC3)nc2c1C | 75%
54 | N#CCCSCc1ccc(C(=O)O)o1 | 107%
55 | CCc1ccc(-c2cc(C)no2)cc1S(=O)(=O)NCc1ccco1 | 76%
56 | Cc1ccc(-c2nc3ccccn3c2Nc2ccc3c(c2)OCO3)o1 | 48%
57 | CCOc1ccc(-c2cc3nc(C4CCN(C(=O)OC(C)(C)C)CC4)c(C(=O)Nc4ccc(C)c(F)c4)cn3n2)cc1 | 86%
58 | CCCSc1ncc(Cl)c(C(=O)N(Cc2ccccc2)c2ccc(OC)cc2)n1 | 80%
59 | Cc1cc(C)cc(NC(=O)Cn2nnc(C(=O)NCCc3ccccc3)c2N)c1 | 93%
60 | CC(=O)Nc1cc(-n2cnnn2)ccc1C | 98%
61 | CCC(C)(C)C(=O)Nc1nnc(COC)s1 | 122%
62 | CC(C)(C)C1CCc2c(sc(NC(=O)c3ccc(Cl)cc3)c2C(=O)NCc2ccco2)C1 (stereo unspecified) | 95%
63 | CCc1nc(-c2cc(S(=O)(=O)N3CCN(c4ccccc4OC)CC3)ccc2OC)no1 | 69%
64 | Cc1cc(N2CCN(c3cccc(C(F)(F)F)c3)CC2)n2nc(-c3ccccc3C)nc2n1 | 11% (active)
65 | N#CC(C#N)=C(N)/C(C#N)=C\c1ccc(-c2ccccc2)o1 | 129%
66 | O=C(CN1CCCN(Cc2ccc(F)cc2)S1(=O)=O)NCc1ccccc1Cl | 78%
67 | COCCn1c(CNC(=O)c2ccccc2C)nc2cccnc21 | 69%
68 | COc1ccc(OC)c(NC(=O)CSc2ccnc(=O)[nH]2)c1 | 80%
69 | O=C(COc1ccc(Cl)cc1)NCC(c1ccco1)S(=O)(=O)c1ccc(Cl)cc1 (stereo unspecified) | 78%
70 | O=C(CSc1nnc(-c2ccc(Br)cc2)n1-c1ccccc1)c1ccccc1 | 97%
71 | COc1ccc(NS(=O)(=O)c2ccc3c(c2)[C@H]2C=CC[C@H]2[C@@H](c2ccc(C(=O)O)cc2)N3)cc1 | 68%
72 | CCOc1ccc(CNC(=O)CN2C(=O)CCn3nc(-c4cn(C)c5ccccc45)cc32)cc1OC | -6% (active)

Row | SMILES | survival
73 | COC(=O)c1ccccc1NC(=O)c1cnc2c(-c3cccc(C)c3)c(C)nn2c1C | 133%
74 | Cc1ccc(S(=O)(=O)c2cn(C)c3cc(N4CCCCC4)c(F)cc3c2=O)cc1 | 74%
75 | COc1ccc(-c2noc(CCC(=O)N(C)c3cc(Cl)ccc3OC)n2)cc1 | 20%
76 | Cc1cc(C)n(-c2nc3ccccc3nc2Nc2ccc(Cl)c(Cl)c2)n1 | 1% (active)
77 | Cc1cc(OCC(=O)NCC2(N3CCN(C)CC3)CCCCC2)cc(C)c1Cl | 80%
78 | COc1ccc(-c2cc(NCc3ccc(F)cc3)n3cnnc3n2)cc1 | 72%
79 | Cc1ccc(Nc2c(-c3ccc(C)cc3)nc3c(C)cccn23)cc1 | -1% (active)
80 | CCOC(=O)c1c(Nc2ccccc2)nnc(-c2ccccc2)c1-c1ccccc1 | 5% (active)
81 | Cc1ccc(-n2nc(C)c(C(=O)NCCCN3CCN(c4ccc(F)cc4)CC3)c2-n2cccc2)cc1 | 101%
82 | Cc1ccc(C(C)C)c(OCCCn2c(=O)oc3ccccc32)c1 | -2% (active)
83 | COc1cccc(N2CCN(S(=O)(=O)c3ccc(-c4ccno4)cc3OC)CC2)c1 | 57%
84 | COc1ccccc1C(=O)NCCn1cc(SCc2ccc(C)cc2)c2ccccc21 | 3% (active)
85 | CCCCn1cc2c(c1-c1ccc(Cl)cc1)c(=O)n(C)c(=O)n2C | 83%
86 | CCCCCOc1ccc(Cn2c(=O)oc3ccc(C)cc32)cc1OC | -6% (active)
87 | CCS(=O)(=O)N1CCc2cc(C(=O)NC(C)c3ccccc3)ccc21 (stereo unspecified) | 90%
88 | Cn1c(=O)c2c(-c3ccccc3)n3c(c2n(C)c1=O)C(c1cccc([N+](=O)[O-])c1)Nc1ccccc1-3 (stereo unspecified) | 31%
89 | O=C1CC(c2ccccc2)Cc2[nH]c(=O)c(C(=O)Nc3ccc(F)cc3)cc21 (stereo unspecified) | 75%
90 | FC(F)(F)c1cc(-c2ccccc2)nc2cc(-c3ccccc3)nn12 | 75%
91 | CCc1nn2c(=O)cc(COC(=O)c3cccc(NC(=O)COc4ccccc4F)c3)nc2s1 | 124%
92 | COc1ccc(C(=O)NCC(c2cccnc2)N2CCc3ccccc3C2)cc1OC (stereo unspecified) | 93%
93 | COC(=O)c1ccccc1NC(=O)c1ccc(COc2cc(C)cc(C)c2)o1 | 59%
94 | Cc1ccc(C(=O)c2sc(Nc3ccc(F)cc3)c(C#N)c2N)cc1 | 108%
95 | CCCN(C(=O)c1cc2c(s1)-c1ccccc1OC2)c1ccc(C(C)C)cc1 | 5% (active)
96 | CCCCn1c(SCC(=O)c2ccccc2)nc2c(sc3ccccc32)c1=O | -1% (active)
